This note sets out measurements from PubChem BioAssay AID1851 (National Center for Advancing Translational Sciences (NCATS), 2009).

In all, about 16,000 compounds went through this assay and about 4,000 (25%) were called active. About 26% were inconclusive and are not listed. These entries were drawn from the full list. A number with no mark means an inactive call. The call rests on the fitted dose curve; in most records, active means well fitted curve in the direction sought with a large enough effect; inconclusive means small, poorly fitted or top-dose-only effect, or effect the other way; inactive means no such curve, though single readings can be large or run the other way.
On the % scale 0 is the no-effect control and ±100 the full control effect.

For the assay, the target named is Cytochrome P450 2C9 (Homo sapiens) (UniProt P11712). In words: Cytochrome panel assay with activity outcomes. Conditions: recombinant CYP, pro-luciferin dealkylation, luminescence, p450-cyp2c9; series mostly up to 57.1 µM; activity, negative = inhibition: at the top concentration.
Sequence of Cytochrome P450 2C9 (Homo sapiens) (P11712 whole entry, looked up): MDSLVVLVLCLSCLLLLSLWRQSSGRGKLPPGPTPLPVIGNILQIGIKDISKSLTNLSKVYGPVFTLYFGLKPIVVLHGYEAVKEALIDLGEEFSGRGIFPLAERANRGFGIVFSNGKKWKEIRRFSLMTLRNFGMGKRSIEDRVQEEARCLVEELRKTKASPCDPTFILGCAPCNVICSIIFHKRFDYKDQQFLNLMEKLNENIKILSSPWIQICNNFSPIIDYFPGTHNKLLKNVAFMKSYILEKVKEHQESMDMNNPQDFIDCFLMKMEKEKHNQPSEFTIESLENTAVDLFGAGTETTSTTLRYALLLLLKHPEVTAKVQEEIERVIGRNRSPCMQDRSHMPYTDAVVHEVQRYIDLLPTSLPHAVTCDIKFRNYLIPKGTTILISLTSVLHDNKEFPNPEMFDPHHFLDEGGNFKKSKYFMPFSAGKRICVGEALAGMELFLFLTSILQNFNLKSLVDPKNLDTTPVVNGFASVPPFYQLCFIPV
In general, AC50 refers to the midpoint of the concentration-response curve, whichever way the signal moves. Take `Fc1cc2nc(-c3ccncc3)[nH]c2cc1F`: the AC50 is 7.94 µM (active).
Turning to `CCC(=O)N[C@@H]1Cc2ccccc2[C@@H](c2ccccc2)C1`, the “activity, negative = inhibition” value is -3.11%.
Still for that read-out and setting: the value for `COc1cccc(Cn2c(=O)c(-c3cccc(C#N)c3)nc3cnc(Nc4ccccc4)nc32)c1` was -19.8%.
On to `CN(CCc1ccc(Cl)c(Cl)c1)C[C@@H](O)COc1ccc(NS(C)(=O)=O)cc1`, for which the AC50 is 2.51 µM (active).
Same read-out and setting: the value for `COc1cccc(N2C(=O)C(CC(=O)Nc3ccccc3)N(C3CCCCC3)C2=O)c1` (stereo unspecified) was 8.91 µM (active).
Take `C[C@]1(c2ccccc2)OC(C(=O)O)=CC1=O`: the “activity, negative = inhibition” value is 8.89%.
In the case of `O=C(NNc1nc2ccccc2s1)C1CC1`, the “activity, negative = inhibition” value was -21.8%.
As for `COc1ccc(C(=O)NC(=S)NNC(=O)CCc2ccccc2)cc1`, the AC50 is 2.82 µM (active).
In the case of `CC(C)(C)c1ccc(-c2nnc(SCC(=O)c3ccc4c(c3)OCCO4)o2)cc1`, the AC50 is 3.16 µM (active).
Take `COc1ccc(-c2noc(N(C)CC(=O)Nc3cccc(C(F)(F)F)c3)n2)cc1`: the AC50 was 5.01 µM (active).
With `Cc1ccc(C(=O)NNC(=O)CSc2nnc3c(n2)[nH]c2ccc(F)cc23)cc1`, the AC50 is 5.62 µM (active).
In the case of `CCN(CC)CCNC(=O)C(C)c1nn(C)c(=O)c2ccccc12` (stereo unspecified), the “activity, negative = inhibition” value was -0.184%.
For the compound `COC(=O)C1(C)C=C2C(=C(c3ccccc3)C(=O)C2C)CN1` (stereo unspecified), the AC50 was 10 µM (active).
For the compound `CCN1CCN(C(=O)C2c3cc(OC)c(OC)cc3C(=O)N3CCc4ccccc4C23)CC1` (stereo unspecified), the “activity, negative = inhibition” value was 1.31%.
As for `O=c1c(Oc2ccccc2Br)c(C(F)(F)F)oc2c(CN3CCCC3)c(O)ccc12`, the “activity, negative = inhibition” value is -21.2%.
As for `O=C(c1ccco1)N1CCC2(CC1)CCN(c1ccc(-c3ccccc3)cc1)CC2`, the “activity, negative = inhibition” value was -3.43%.
Turning to `Cc1cc2c(c(=O)o1)[C@H](O)[C@H]1O[C@@H]1C2=O`, the activity, negative = inhibition was 10.8% [at 11.4 µM].
On to `Cc1[nH]n(-c2ccc(S(=O)(=O)O)cc2)c(=O)c1N=Nc1ccccc1`, for which the activity, negative = inhibition is 21.2% [at 11.4 µM].
Consider `Cc1cc(C)nc(SCC(=O)N/N=C\c2sccc2C)n1`, for which the “activity, negative = inhibition” value is -15.8%.
The same measure, in the same setting: the value for `O=C(NCCCN1CCCC1=O)Nc1ccc(F)c(Cl)c1` was -29.7%.
For the compound `Cc1ccc(OCC(=O)NNC(=O)c2cccnc2)cc1`, the “activity, negative = inhibition” value was 0.128%.
On the same count and under the same terms, to `CC(C)NC(=O)N1CC2(CCN(S(=O)(=O)c3ccccc3)CC2)C1` belongs -13.9%.
`O=C1CN(C(=O)c2ccc(Br)o2)C(c2ccc(F)cc2)c2cc(Cl)ccc2N1` (stereo unspecified): the AC50 was 6.31 µM (active).
Take `CN1CC[C@@]2(CCCN(C(=O)c3cccn3C)C2)C1`: the “activity, negative = inhibition” value is 11.5%.
On to `CC(C)Oc1cccc(C(=O)NC(=S)N2CCN(c3ccc(C(F)(F)F)cc3[N+](=O)[O-])CC2)c1`, for which the AC50 was 3.16 µM (active).
`CCCCOc1ccc(C(=O)N/C(=C\c2ccc(OC)cc2)C(=O)OCc2ccco2)cc1`: the AC50 is 2.82 µM (active).
`Cc1ccc(-n2ncc3c2ncn2nc(-c4ccco4)nc32)c(C)c1`: the AC50 result was “inactive”.
`C/C(=N\OC(=O)c1ccccc1F)c1nccs1`: the “activity, negative = inhibition” value is -11.6%.
Regarding `O=C(O)CCc1nc(-c2ccccc2-n2cccc2)no1`, the “activity, negative = inhibition” value was -3.02% [at 11.4 µM].
Regarding `CCCCNc1nc(-c2ccccc2)c(C(=O)OCC)cc1C#N`, the AC50 was 3.16 µM (active).
In the case of `N/C(=N\O)c1cn([C@@H]2O[C@@H](CO)[C@H](O)[C@@H]2O)c2ncnc(NO)c12`, the activity, negative = inhibition was -5.39% [at 11.4 µM].
For `COc1cccc(Cn2c(=O)c(-c3ccc(Cl)cc3)nc3cnc(N4CCNCC4)nc32)c1`, the AC50 is 12.6 µM (active).
Take `CN(C)c1ccc(-c2nc(NCCN3CCOCC3)c3ccccc3n2)cc1`: the activity, negative = inhibition is 10.3% [at 2.29 µM].
`COc1cccc([C@@H]2Oc3ccc(OC)cc3/C(=N/O[C@@H](C)c3cn([C@H]4COC[C@H]4O)nn3)[C@@H]2O)c1`: the activity, negative = inhibition is -15.5% [at 11.4 µM].
As to `CC(C)c1ccc(/C=C2\C=C(c3ccc4ccccc4c3)OC2=O)cc1`, the activity, negative = inhibition is -10% [at 11.4 µM].
The same measure, in the same setting: to `c1cncc(CNc2ncncc2-c2cccnc2)c1` belongs 4.39% [at 2.29 µM].
On to `COc1cc2c(cc1OC)CN(C(=S)Nc1ccccc1)CC2`, for which the AC50 is 4.47 µM (active).
As to `COc1ccc2[nH]cc(CCNc3cc(-c4ccc(C(=O)N(C)C)cc4)ncn3)c2c1`, the activity, negative = inhibition was 8.96% [at 2.29 µM].
In the case of `COc1ncc2nc(-c3ccc(Cl)cc3)c(=O)n(-c3ccccc3)c2n1`, the “activity, negative = inhibition” value is -18.4%.
On the same count and under the same terms, to `Cn1c(=O)c2[nH]c(COCc3nc4c([nH]3)c(=O)n(C)c(=O)n4C)nc2n(C)c1=O` belongs 7.37% [at 11.4 µM].
Consider `Cc1c(C(=O)N/N=C/c2ccccc2)sc(=S)n1C`, for which the “activity, negative = inhibition” value is -34%.
As to `CN(CCO)c1cc(Sc2nc3ccccc3s2)c2nonc2c1[N+](=O)[O-]`, the AC50 was 3.55 µM (active).
In the case of `COc1ccc(C2C(C#N)=C(N)N(Nc3ccccc3)C3=C2C(=O)CC(C)(C)C3)cc1C` (stereo unspecified), the AC50 was 1.58 µM (active).
`Cc1nn(Cc2c(F)c(F)c(F)c(F)c2F)c(C)c1NC(=O)c1cccc(COc2ccccc2Cl)c1`: the AC50 was 8.91 µM (active).
On to `O=C(CSc1nc2ccccc2o1)Nc1nc2ccccc2s1`, for which the half-maximal activity concentration (AC50) is 3.98 µM (active).
Regarding `COc1cnc(NS(=O)(=O)c2ccc(N)cc2)nc1`, the activity, negative = inhibition is -9.19% [at 25.6 µM].
